PubChem BioAssay (NCATS)
Inconclusive results are not listed. Activity calls are given as the source filed them. The call rests on the fitted dose curve; in most records, active means well fitted inhibition curve with a large enough effect; inconclusive means small, poorly fitted or top-dose-only effect; inactive means flat fitted curve, though single readings scatter.

The molecules below were run on NAD(P)H diaphorase (Clostridium kluyveri) (assay: Diaphorse counterscreen qHTS: Assay Interference Panel against the NCATS CANVASS Library (AID 1347362; on activity change, negative = inhibition: 0% is about no effect)). Conditions: Diaphorase enzyme, resazurin to resorufin fluorescence; series mostly up to 57.5 µM; activity change, negative = inhibition: at the top concentration.
Excerpt: Natural products and their derivatives continue to be wellsprings of nascent therapeutic potential. However, many laboratories have limited resources for biological evaluation, leaving their previously isolated or synthesized compounds largely or completely untested. To address this issue, the Canvass library of natural products was assembled (https://tripod.nih.gov/canvass), in collaboration with academic and industry researchers, for quantitative high-throughput screening (qHTS) across a diverse set of cell-based and biochemical assays. The pure (>85% purity by liquid chromatography/mass spectrometry [LC/MS]) Canvass library of 346 natural products were submitted by 45 academic laboratories and companies around the world. We collected pure natural products to circumvent deconvolution and structure elucidation due to time and resource limitations. The library was formatted into 1536-well plates and evaluated in 50 qHTS (in an 11-pnt concentration series) bioassays with broad scope of disease-relevant mechanisms. The resulting data set from 50 different assays was then systematically analyzed to identify overall trends and specific natural products with interesting biological activities. Reported herein are the results of each individual qHTS and their corresponding assay protocol. This assay determines potential interactions with a common fluorescent coupling enzyme, NAD(P)H-Diaphorase, to identify possible false positives in future assays. The assay measures the conversion of resazurin to fluorescent resorufin, to identify compounds that inhibit the activity of diaphorase. National Center for Advancing Translational Sciences (NCATS), Rockville, MD National Institute of Health (NIH), Bethesda, Maryland
Assay Interference counterscreen protocol 1. In a 1536 well, black solid bottom, medium binding plates (Corning 7494), 3 uL of diaphorase from Clostridium kluyveri in PBS + 0.01% Tween-20 was dispensed into columns 2 to 48, rows 1 to 32 using the Bioraptr dispenser. PBS-T solution was dispensed in column 1, rows 1 to 32 for control purposes. 2. Compounds were pin transferred (~23 nL volume) via Wako Pin-tool (Wako Automation, Richmond VA) equipped with a 1536 pin head. The assay plates were treated with compounds in a concentration series with a final concentration range of 0.2 nM to 128 uM. 3. PTC was used as a control (25 uM, n = 32, column 2, row 1-32) at a final concentration of 114.5 nM and was pin transferred via Wako Pin-tool equipped with a 1536 pin head. 4. The assay plates were incubated in the dark for 15 minutes at room temperature. 5. One microliter of 4x detection reagent (40 uM Resazurin + 40 uM NADH in PBS-T) was then added to the assay plates (column 1-48, rows 1-32) for a final assay volume of 4 uL. 6. The assay plates were further incubated in the dark for 5 minutes at room temperature. 7. Fluorescence signal was acquired via the ViewLux plate reader (PerkinElmer) using an excitation filter 525/20, emission filter 598/25; 1000 light energy, 2 second exposure, 2x binning settings.
Potency means the concentration at half of the fitted maximal effect.

Question: `C[C@@]12CCC[C@@](C)(C(=O)O)[C@H]1C[C@@H](O)[C@@]13C[C@@H](CC[C@@H]21)[C@](C)(O)C3` was tested. Which “activity change, negative = inhibition” value did it give?
Answer: -3.04% (inactive)

Question: With `O=C1CC2OCC=C3CN4C5CC3C2[C@@H]2N1c1ccccc1[C@]52C[C@@H]4C1=C[C@H]2C3CC4N(CC[C@@]45c4ccccc4N(C1=O)[C@@H]25)C/C3=C/CO` (stereo not given in full) as the molecule, how does the “activity change, negative = inhibition” value read?
Answer: -11.6% (inactive)

Question: How did the “activity change, negative = inhibition” value turn out when `CO/C=C/C(=O)c1cc2cnc3c(N)cc(=NC(=O)C(C)C)c([nH]1)c23` was run?
Answer: -11.5% (inactive)

Question: How did the “activity change, negative = inhibition” value turn out when `CC(C)=CCC[C@]12c3cc4c(cc3CC[C@@]1(C)[C@H](C)CC[C@@H]2O)[nH]c1ccccc14` was run?
Answer: -15.6% (inactive)

Question: For `COC(=O)[C@@]12Oc3cccc(O)c3C(O)=C1C(=O)C[C@H](C)[C@H]2O`, which “activity change, negative = inhibition” value is on record?
Answer: -12% [at 114 µM] (inactive)

Question: Which “activity change, negative = inhibition” value does the source give for `C/C=C1/C2=CCCN3C(=O)O[C@H]([C@H]1O)[C@H]23` here?
Answer: -18.2% (inactive)

Question: `C/C(=C\[C@H](C)C(=O)CCCC1CC(=O)NC(=O)C1)[C@@H]1OC(=O)/C=C/CC/C=C/[C@H](O)[C@@H](O)[C@@H]1C` was tested. Which “activity change, negative = inhibition” value did it give?
Answer: -11.7% (inactive)

Question: For `C[C@@]12CCC[C@@](C)(C(=O)O)[C@H]1CC[C@@]13C[C@@H](CC[C@H]12)[C@](C)(O)C3`, which “activity change, negative = inhibition” value is on record?
Answer: -3.75% (inactive)

Question: With `C/C=C1/CN2C3CC1C1C=CC(=O)N4c5ccccc5[C@@]3(C[C@@H]2C2=C[C@H]3C5CC6N(CC[C@@]67c6ccccc6N(C2=O)[C@@H]37)C/C5=C/C)[C@H]14` (stereo not given in full) as the molecule, how does the “activity change, negative = inhibition” value read?
Answer: -15.8% (inactive)

Question: With `C[C@H]1C=C[C@H]2CCCC[C@@H]2[C@H]1C(=O)[C@H]1CC2=C(C(=O)O)CCN2C1=O` as the molecule, how does the “activity change, negative = inhibition” value read?
Answer: -10.6% (inactive)

Question: With `COc1ccc([C@@H]2c3cc4c(cc3C[C@H](C)C2C)OCO4)cc1OC` (stereo not given in full) as the molecule, how does the “activity change, negative = inhibition” value read?
Answer: -20.1% (inactive)

Question: How did the “activity change, negative = inhibition” value turn out when `CN1CC[C@]2(c3cccc4c3N[C@H]3N(C)CC[C@@]43[C@]34CCN(C)[C@H]3Nc3ccccc34)c3ccccc3N[C@H]12` was run?
Answer: -14.4% (inactive)

Question: How did the “activity change, negative = inhibition” value turn out when `CC(=O)N[C@H](C)c1nc(/C=C/C=C/C(=O)CC2CC(=O)CC[C@]2(C)O)cs1` (stereo not given in full) was run?
Answer: -8.08% (inactive)

Question: For `CO[C@H]1[C@@H](OC(=O)/C(C)=C\[C@@H]2O[C@@H]2[C@H]2O[C@H]2C)[C@H](O)[C@H](OCC23C[C@@H]4[C@H](C)CC[C@H]4C4(C=O)CC2C=C(C(C)C)C34C(=O)O)O[C@@H]1C` (stereo not given in full), which “activity change, negative = inhibition” value is on record?
Answer: -16.9% (inactive)

Question: How did the “activity change, negative = inhibition” value turn out when `C[C@@]1(CCC(=O)Nc2c(O)ccc(C(=O)O)c2O)C(=O)C=C[C@]23C[C@H]4C[C@H](O[C@@]4(C)C2)C31` (stereo not given in full) was run?
Answer: -11.9% (inactive)

Question: Which “activity change, negative = inhibition” value does the source give for `COC1C(C)OC(OCC23C[C@@H]4[C@H](C)CC[C@H]4C4(C=O)CC2C=C(C(C)C)C34C(=O)O)[C@@H](O)[C@H]1O` (stereo not given in full) here?
Answer: -23.2% (inactive)

Question: How did the “activity change, negative = inhibition” value turn out when `COC(=O)c1cccc2oc(-c3cccc4oc(-c5c(C)cccc5O)nc34)nc12` was run?
Answer: -2.74% (inactive)

Question: Which “activity change, negative = inhibition” value does the source give for `O=C1OC(CCO)c2cccc(O)c21` (stereo not given) here?
Answer: 0% (inactive)

Question: For `O[C@H]1C=C2[C@H]3CN(Cc4cc5c(cc43)OCO5)[C@H]2C[C@@H]1O`, which “activity change, negative = inhibition” value is on record?
Answer: -6.39% (inactive)

Question: With `C[C@H](CCC(O)C(C)(O)CO)[C@@]1(O)CC[C@@]2(C)C3=C(CC[C@@]21C)[C@@]1(C)CCC(OC(=O)CCC(=O)O)C(C)(C)[C@@H]1CC3` (stereo not given in full) as the molecule, how does the “activity change, negative = inhibition” value read?
Answer: -12.8% (inactive)

Question: For `C[C@@]12CCC[C@@](C)(C(=O)OP(=O)(O)OC[C@H]3O[C@@H](n4cnc5c(N)ncnc54)[C@H](O)[C@@H]3O)[C@H]1C[C@@H](O)[C@@]13C[C@@H](CC[C@@H]21)[C@](C)(O)C3`, which “activity change, negative = inhibition” value is on record?
Answer: 7.67% (inactive)

Question: Which “activity change, negative = inhibition” value does the source give for `COc1cc2oc3ccccc3c(=O)c2cc1OC` here?
Answer: -15.2% [at 114 µM] (inactive)

Question: How did the “activity change, negative = inhibition” value turn out when `C/C=C/[C@H]1[C@H]2C(=O)c3c(O)c(C)c(O)c(C)c3[C@]1(C(=O)O)C(=O)C=C2C` was run?
Answer: -7.39% (inactive)

Question: Which “activity change, negative = inhibition” value does the source give for `C[C@]12CCC[C@](C)(C(=O)O)[C@@H]1CC[C@@]1(C)c3cocc3CC[C@H]21` here?
Answer: -19.8% (inactive)

Question: `C=C1C[C@H]2O[C@@H]3[C@@H]4[C@H](CC[C@@](C)(O)[C@@H]42)[C@H](C)COC3(C)[C@@H](OC(=O)CCCCCCC)CC1=O` (stereo not given in full) was tested. Which “activity change, negative = inhibition” value did it give?
Answer: -24% (inactive)

Question: With `O=C1CC(c2ccc(O)cc2)Oc2cc(O)cc(O)c21` (stereo not given) as the molecule, how does the “activity change, negative = inhibition” value read?
Answer: -8.02% (inactive)

Question: `C=C1[C@@]2(C)CC3C4(C)CCC(O)C(C)(C)C4CCC3(C)[C@]1(C(=O)OC)C(=O)C(C)(O)C2=O` (stereo not given in full) was tested. Which “activity change, negative = inhibition” value did it give?
Answer: -8.93% (inactive)

Question: How did the “activity change, negative = inhibition” value turn out when `C=C[C@]1(C)CC[C@@H]([C@H](C)C(=O)/C=C/C(C)(C)O)O1` was run?
Answer: 1.3% (inactive)

Question: With `C[C@@H]1CC[C@]2(C(=O)O)CC[C@]3(C)C(=C2[C@H]1C)CC[C@@H]1[C@@]2(C)CC[C@H](O)C(C)(C)[C@@H]2CC[C@]13C` as the molecule, how does the “activity change, negative = inhibition” value read?
Answer: 4.97% (inactive)

Question: Which “activity change, negative = inhibition” value does the source give for `CN1CC[C@@]23c4ccccc4N[C@@H]1[C@@]21CCN(C)[C@@H]3Nc2ccccc21` here?
Answer: -2.85% (inactive)

Question: How did the “activity change, negative = inhibition” value turn out when `CO[C@H]1/C=C/CCCCC(=O)O[C@@H](/C(C)=C/[C@H](C)C(=O)C[C@H](O)CC2CC(=O)NC(=O)C2)[C@@H](C)C1` was run?
Answer: -15.6% (inactive)

Question: With `COc1cc(C2C3=C(Cc4cc5c(cc42)OCO5)C(=O)OC3)cc(OC)c1OC` (stereo not given) as the molecule, how does the “activity change, negative = inhibition” value read?
Answer: -13% (inactive)

Question: How did the “activity change, negative = inhibition” value turn out when `CC[C@@H]1C[C@@]2(CC)OC(=O)[C@@]3(CC)[C@H](CC)[C@@H]1[C@@H]23` was run?
Answer: -5.59% (inactive)

Question: Which “activity change, negative = inhibition” value does the source give for `C=C[C@]1(C)CC[C@@H]([C@H](C)C(=O)CC=C(C)C)O1` here?
Answer: -1.64% (inactive)

Question: For `COC(=O)[C@@]1(C)CCC[C@]2(C)c3cc(OC)ccc3CC[C@@H]12`, which “activity change, negative = inhibition” value is on record?
Answer: -6.23% (inactive)

Question: How did the “activity change, negative = inhibition” value turn out when `COc1cc2ccc(=O)oc2c(O)c1O[C@@H]1O[C@H](CO)[C@@H](O)[C@H](O)[C@H]1O` was run?
Answer: -9.84% [at 34.3 µM] (inactive)

Question: `COC(=O)C1=C[C@]23C[C@@H](C)CC[C@@H]2[C@@]2(C)CC[C@@H](C(C)C)[C@@](O)(O3)[C@@H]12` was tested. Which “activity change, negative = inhibition” value did it give?
Answer: -16.8% (inactive)

Question: For `CC[C@H]1[C@H](C)[C@H](c2cc(OC)c(OC)cc2OC)[C@@H](C)[C@H](c2cc(OC)c(OC)cc2OC)[C@@]12C=C(OC)C(=O)C=C2OC`, which Potency is on record?
Answer: 21.6 µM (active)

Question: `C=C(C)C(=O)O[C@H]1C[C@@]2(C)OC(=CC2=O)/C(C)=C\[C@H]2OC(=O)C(=C)[C@H]12` was tested. Which “activity change, negative = inhibition” value did it give?
Answer: -2.57% (inactive)

Question: `COc1cc(C2OCC3C(c4ccc(O)c(OC)c4)OCC23)ccc1O` (stereo not given) was tested. Which activity change, negative = inhibition did it give?
Answer: 1.68% [at 11.5 µM] (inactive)
